Sampled rows, rich in hits. Any-hit rate of the full collection: about 1%.
BioA inh: blocks M. tuberculosis BioA enzyme activity; hit rate 0.096% among 360,000; purified M. tuberculosis BioA enzyme, plate reader; inhibition, % at 9.99 µM; in the data active = inhibition above about 40%
VHR inh abs: DUSP3 (human) phosphatase inhibition; P51452; recombinant VHR phosphatase, pNPP absorbance; inhibition, % at 13.3 µM; hit rate 0.52% among 290,000; AID 1654; in the data active = inhibition above about 50%
Yp Topo-I inh: blocks Yersinia pestis topoisomerase I activity; Y. pestis Topo-I cleavage product accumulation, plate reader; activity, % at 10 µM; hit rate 0.064% among 360,000; in the data active = activity above about 50%, passing the limit was not always enough
TcdB inh: inhibitors of Clostridioides difficile toxin B glycohydrolase; P18177; TcdB glycohydrolase enzymatic assay, plate reader; inhibition, % at 9.99 µM; hit rate 0.24% among 350,000; in the data active = inhibition above about 10%
FadD28 binding: M. tuberculosis FadD28 bisubstrate binding inhibition. FadD28 bisubstrate probe binding, fluorescence polarization. inhibition, % at 12.5 µM. hit rate 0.22% among 360,000; in the data active = inhibition above about 8.5%, passing the limit was not always enough
MazF activator: MazEF (E. coli) toxin RNase activation; P0AE70; activation, % at 20 µM; FAM/BHQ RNA-DNA oligo cleavage fluorescence, 5 h; hit rate 0.32% among 350,000; in the data active = activation above about 50%
A number is an active result.

How did CSc1ccccc1NC(=O)C1C2CCC(C2)C1C(=O)O (stereo not given) do in these assays?
BioA inh: inactive; VHR inh abs: 52.2; Yp Topo-I inh: inactive; TcdB inh: inactive; FadD28 binding: inactive; MazF activator: inactive

Results for CC(C)c1ccc(NC(=O)C2Cc3c(-c4ccc5c(c4)OCO5)ccnc3O2)cc1 (stereo not given) ?
BioA inh: inactive; Yp Topo-I inh: 60.3; TcdB inh: inactive; FadD28 binding: inactive

What do the screens show for `O=C(C[C@@H]1C[C@H]2c3cc(NC(=O)c4cccnc4)ccc3O[C@H]2[C@H](CO)O1)NCC(F)(F)F`?
BioA inh: inactive; TcdB inh: inactive

Results for c1cc(Nc2cccc3nccnc23)c2nccnc2c1 ?
BioA inh: inactive; VHR inh abs: inactive; Yp Topo-I inh: inactive; TcdB inh: inactive; FadD28 binding: inactive; MazF activator: 51

How did CCN(CC)C(=O)CSc1nc2c(sc(=S)n2-c2ccccc2)c(=O)n1-c1ccc(OC)cc1OC do in these assays?
BioA inh: inactive; VHR inh abs: inactive; Yp Topo-I inh: inactive; TcdB inh: inactive; FadD28 binding: inactive; MazF activator: inactive

What do the screens show for `CO[C@@H]1CN(C)C(=O)c2cc(NC(=O)Cc3ccccc3)ccc2OC[C@H](C)NC[C@H]1C`?
BioA inh: inactive

How did CNc1nc(-c2ccccc2)cc(C(F)(F)F)c1C#N do in these assays?
BioA inh: inactive; VHR inh abs: inactive; Yp Topo-I inh: inactive; FadD28 binding: inactive; MazF activator: 400

Results for CCn1c(=O)n(CC)c2cc(N3CCCC3)c(NC(=O)c3ccc(C)cc3)cc21 ?
BioA inh: inactive; VHR inh abs: 56; Yp Topo-I inh: inactive; TcdB inh: inactive; FadD28 binding: inactive; MazF activator: inactive

Results for COc1cc(C2C(C#N)=C(N)Oc3cc(N(C)C)ccc32)cc2c1OCO2 (stereo not given) ?
BioA inh: inactive; VHR inh abs: inactive; Yp Topo-I inh: inactive; FadD28 binding: inactive; MazF activator: 64

Results for NC(=O)N/N=C/c1ccc([N+](=O)[O-])o1 ?
BioA inh: inactive; Yp Topo-I inh: inactive; TcdB inh: inactive; FadD28 binding: inactive; MazF activator: inactive

Results for CN1C(=O)c2cc(NC(=O)Nc3ccccc3Cl)ccc2OC[C@H]2O[C@@H](CC(=O)NCCCN3CCOCC3)CC[C@H]21 ?
BioA inh: inactive; TcdB inh: 11

Results for CN(C)c1ccc2cc(S(=O)(=O)O)cc(O)c2c1 ?
BioA inh: inactive; Yp Topo-I inh: inactive; TcdB inh: inactive; FadD28 binding: 19; MazF activator: inactive

What do the screens show for `COC(=O)C1=C(C)N=c2s/c(=C/c3ccoc3)c(=O)n2C1c1ccccc1` (stereo not given)?
BioA inh: inactive; VHR inh abs: inactive; Yp Topo-I inh: inactive; FadD28 binding: inactive; MazF activator: 88

Results for COc1ccc2c3c([nH]c2c1)[C@H](CO)N(C(=O)c1cccnc1)CC31CN(C(=O)NC(C)C)C1 ?
TcdB inh: inactive

What do the screens show for `Cc1cc(C)n(-c2nc3ccccc3nc2Nc2ccc3[nH]c(=O)[nH]c3c2)n1`?
VHR inh abs: inactive; Yp Topo-I inh: inactive; FadD28 binding: inactive; MazF activator: 234

Results for O=C(N[C@H]1CC[C@H](CCn2cc(C3(O)CCCC3)nn2)O[C@H]1CO)C1CCC1 ?
BioA inh: inactive; TcdB inh: inactive

How did CN(C1CCCCC1)C(CNS(=O)(=O)c1ccccc1)c1ccccc1 (stereo not given) do in these assays?
BioA inh: inactive; VHR inh abs: 53; Yp Topo-I inh: inactive; TcdB inh: inactive; FadD28 binding: inactive; MazF activator: inactive

How did COc1cccc(C(=O)Nc2ccc3c(c2)C(=O)N(C)[C@@H]2CC[C@H](CC(=O)NCCCN4CCOCC4)O[C@@H]2CO3)c1 do in these assays?
BioA inh: inactive; TcdB inh: 12

What do the screens show for `CCCNC(=O)N1CC2(CCN(CC3CC3)CC2)c2c(n(C)c3cc(OC)ccc23)[C@H]1CO`?
TcdB inh: inactive

Results for CCNC(=O)NC(=O)CSc1cccc(C(F)(F)F)c1 ?
BioA inh: inactive; VHR inh abs: inactive; Yp Topo-I inh: inactive; TcdB inh: inactive; FadD28 binding: inactive; MazF activator: inactive

How did C[C@@H]1CCCCO[C@@H](CN(C)S(=O)(=O)c2cn(C)cn2)[C@@H](C)CN([C@H](C)CO)C(=O)c2cc(NC(=O)c3ccccc3)ccc2O1 do in these assays?
BioA inh: inactive; TcdB inh: inactive

Results for COc1ccc2c3c([nH]c2c1)[C@@H](CO)N(Cc1ccccc1)CC31CCN(C(=O)c2cccnc2)CC1 ?
TcdB inh: inactive

What do the screens show for `CCCOc1ccc(C(=O)Nc2ccc(S(=O)(=O)N3C[C@@H]4C[C@@H](C3)c3cccc(=O)n3C4)cc2)cc1`?
BioA inh: inactive; Yp Topo-I inh: 67.3; TcdB inh: inactive; FadD28 binding: inactive; MazF activator: inactive

What do the screens show for `CSc1ccccc1NC(=O)C1=CC(c2ccc(C)cc2)=NS(=O)(=O)N1C`?
BioA inh: inactive; VHR inh abs: inactive; Yp Topo-I inh: inactive; TcdB inh: 29; FadD28 binding: inactive; MazF activator: inactive

What do the screens show for `CN1c2ccc(-c3ccccc3)cc2[C@@H]2[C@@H](CCN2C(=O)CN2CCOCC2)[C@@H]1CO`?
BioA inh: inactive; TcdB inh: 11.7

What do the screens show for `C[C@H]1CCCCO[C@H](CN(C)C(=O)C2CCCCC2)[C@@H](C)CN([C@@H](C)CO)C(=O)c2cc(NC(=O)Cc3ccccc3)ccc2O1`?
BioA inh: inactive; TcdB inh: inactive

Results for CC(C)NC(=O)N(C)C[C@H]1Oc2cc(C#C[C@H](C)O)ccc2S(=O)(=O)N([C@@H](C)CO)C[C@@H]1C ?
BioA inh: inactive; TcdB inh: inactive

What do the screens show for `O=C(Cn1c(=O)oc2ccccc21)Nc1cccc(Cl)c1`?
BioA inh: inactive; VHR inh abs: inactive; Yp Topo-I inh: inactive; TcdB inh: inactive; FadD28 binding: 11; MazF activator: inactive

How did CN(C)C(=O)C[C@@H]1C[C@H]2c3cc(NC(=O)C4CCOCC4)ccc3O[C@H]2[C@H](CO)O1 do in these assays?
BioA inh: inactive; TcdB inh: inactive

What do the screens show for `O=C1NC(Cc2ccc(Cl)cc2)COCc2cnnn2CCC1c1ccccc1` (stereo not given)?
TcdB inh: inactive

Results for COc1ccc(OC)c(N2C(=O)NC(=O)/C(=C\c3ccc([N+](=O)[O-])s3)C2=O)c1 ?
BioA inh: inactive; VHR inh abs: inactive; Yp Topo-I inh: inactive; TcdB inh: inactive; FadD28 binding: 23; MazF activator: inactive

What do the screens show for `CC(=O)Nc1ccc(OC(=O)Oc2ccc(NC(C)=O)cc2)cc1`?
BioA inh: inactive; VHR inh abs: inactive; Yp Topo-I inh: inactive; TcdB inh: 11; FadD28 binding: inactive; MazF activator: inactive

Results for CCCNC(=O)/C(C#N)=C1\N=C(NC(=O)c2ccco2)c2ccccc21 ?
VHR inh abs: inactive; Yp Topo-I inh: inactive; TcdB inh: inactive; FadD28 binding: inactive; MazF activator: 90

How did C/C=C/c1cnc2c(c1)C(=O)N([C@H](C)CO)C[C@@H](C)[C@H](CN(C)Cc1ccc(F)cc1)O2 do in these assays?
BioA inh: inactive; TcdB inh: inactive

What do the screens show for `C[C@@H]1CN([C@@H](C)CO)S(=O)(=O)c2ccc(C3=CCCC3)cc2O[C@H]1CN(C)CC1CCCC1`?
BioA inh: inactive; TcdB inh: inactive

Screening data as filed in PubChem.
